Two sequences from article PMC7862700, “An all-to-all approach to the identification of sequence-specific readers for epigenetic DNA modifications on cytosine” can be followed below.

Test in all cases: DAPPL (digital affinity profiling via proximity ligation, sequencing); 10 mM Tris-HCl pH 7.5, 50 mM NaCl, 1 mM DTT, 4% glycerol, room temperature, 30 min; GST-TFs on glutathione beads, 16-mer random dsDNA library, 0.1% formaldehyde crosslink after washing; high values mean tight binding
Conditions in all cases: protein: recombinant; tags: N-terminal GST; dsDNA, one strand shown

One assay addresses T1, FLI1 (Homo sapiens, UniProt Q01543 1-452).
T1 sequence: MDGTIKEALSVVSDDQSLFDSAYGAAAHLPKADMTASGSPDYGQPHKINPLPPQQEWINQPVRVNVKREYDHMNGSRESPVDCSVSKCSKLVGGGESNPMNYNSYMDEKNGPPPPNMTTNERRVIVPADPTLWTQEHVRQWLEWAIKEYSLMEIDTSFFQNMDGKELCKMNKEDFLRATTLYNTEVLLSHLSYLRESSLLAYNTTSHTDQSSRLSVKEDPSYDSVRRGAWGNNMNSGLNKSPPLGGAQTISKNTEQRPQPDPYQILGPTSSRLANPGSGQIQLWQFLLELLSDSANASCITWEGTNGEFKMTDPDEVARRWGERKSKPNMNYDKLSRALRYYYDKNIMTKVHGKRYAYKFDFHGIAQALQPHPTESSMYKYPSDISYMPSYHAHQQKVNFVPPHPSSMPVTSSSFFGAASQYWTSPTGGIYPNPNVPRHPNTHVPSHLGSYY
The procedure, abridged: (§1)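 Binding signal is defined as a hexamer's read frequency for one factor over its frequency for the tag-only sample. To obtain reads, GST-fused human transcription factors were expressed in yeast, captured on glutathione beads, barcoded with DNA and pooled with that sample. Pools met 200 nmole of a 16-mer random double-stranded DNA library in Tris/NaCl/DTT/glycerol buffer for 30 min at room temperature before washing, 0.1% formaldehyde crosslinking, proximity ligation (BsaI/T4 ligase, 1 h, 37 °C), PCR and Illumina NextSeq500 sequencing.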

Another assay concerns the target T2, ELK1 (Homo sapiens, UniProt P19419 1-428).
T2 sequence: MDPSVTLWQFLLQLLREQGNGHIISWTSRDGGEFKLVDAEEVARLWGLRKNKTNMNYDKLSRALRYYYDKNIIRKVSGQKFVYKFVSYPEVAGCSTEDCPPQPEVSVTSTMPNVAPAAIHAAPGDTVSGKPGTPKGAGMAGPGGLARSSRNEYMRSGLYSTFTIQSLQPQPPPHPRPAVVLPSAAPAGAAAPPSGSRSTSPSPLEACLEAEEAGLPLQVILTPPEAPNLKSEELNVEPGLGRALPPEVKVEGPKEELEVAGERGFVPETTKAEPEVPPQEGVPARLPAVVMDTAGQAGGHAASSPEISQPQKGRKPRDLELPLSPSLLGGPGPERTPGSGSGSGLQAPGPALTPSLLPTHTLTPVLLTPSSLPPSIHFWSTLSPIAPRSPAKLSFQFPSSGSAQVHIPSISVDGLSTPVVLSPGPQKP
The procedure, abridged:
as §1

Another assay addresses T3, GABPA (Homo sapiens, UniProt Q06546 1-454).
T3 sequence: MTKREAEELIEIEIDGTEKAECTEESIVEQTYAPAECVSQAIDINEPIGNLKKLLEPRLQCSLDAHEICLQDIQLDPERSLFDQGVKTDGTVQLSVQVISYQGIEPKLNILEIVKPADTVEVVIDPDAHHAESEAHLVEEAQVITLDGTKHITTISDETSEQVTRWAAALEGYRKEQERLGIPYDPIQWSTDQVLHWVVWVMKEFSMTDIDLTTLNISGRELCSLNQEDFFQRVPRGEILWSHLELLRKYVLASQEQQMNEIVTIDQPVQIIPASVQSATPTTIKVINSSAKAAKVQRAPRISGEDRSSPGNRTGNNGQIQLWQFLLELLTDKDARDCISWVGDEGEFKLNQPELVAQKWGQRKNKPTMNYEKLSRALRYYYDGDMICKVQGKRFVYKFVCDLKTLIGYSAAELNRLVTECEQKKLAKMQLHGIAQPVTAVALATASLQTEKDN
Put shortly: as §1

Another assay deals with T4, ERG (Homo sapiens, UniProt P11308 1-479).
T4 sequence: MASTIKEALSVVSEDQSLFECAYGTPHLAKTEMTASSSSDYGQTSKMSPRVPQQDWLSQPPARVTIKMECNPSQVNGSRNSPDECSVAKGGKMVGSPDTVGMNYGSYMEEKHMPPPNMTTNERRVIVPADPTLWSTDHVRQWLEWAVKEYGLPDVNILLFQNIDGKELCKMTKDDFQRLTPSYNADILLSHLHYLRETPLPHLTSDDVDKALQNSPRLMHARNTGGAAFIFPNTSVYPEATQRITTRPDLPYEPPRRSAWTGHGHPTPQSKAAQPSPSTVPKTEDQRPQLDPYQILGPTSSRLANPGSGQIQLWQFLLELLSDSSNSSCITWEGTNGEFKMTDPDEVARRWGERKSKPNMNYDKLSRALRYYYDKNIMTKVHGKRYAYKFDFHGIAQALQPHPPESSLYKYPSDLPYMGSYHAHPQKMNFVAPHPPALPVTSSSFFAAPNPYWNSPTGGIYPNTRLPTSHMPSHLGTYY
The procedure, abridged: as §1

In the next assay the target is ELF1 (Homo sapiens, UniProt P32519 1-619). The procedure, abridged:
as §1

Another assay deals with T5, EHF (Homo sapiens, UniProt Q9NZC4 1-300).
T5 sequence: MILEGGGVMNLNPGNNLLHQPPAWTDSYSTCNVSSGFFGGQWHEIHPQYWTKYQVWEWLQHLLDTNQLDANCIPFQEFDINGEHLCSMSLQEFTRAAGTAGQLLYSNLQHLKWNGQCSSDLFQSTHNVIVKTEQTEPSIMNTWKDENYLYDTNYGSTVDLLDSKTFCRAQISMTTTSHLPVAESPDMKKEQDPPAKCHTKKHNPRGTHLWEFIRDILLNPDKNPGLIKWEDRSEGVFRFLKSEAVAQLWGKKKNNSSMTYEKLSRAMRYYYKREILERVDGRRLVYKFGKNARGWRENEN
Put shortly:
as §1

In another assay the target is SPI1 (Homo sapiens, UniProt P17947 1-270). The procedure, abridged:
as §1

Another assay concerns the target SPIB (Homo sapiens, UniProt Q01892 1-262). Put shortly: as §1
The target of the next assay is T6, ELK3 (Homo sapiens, UniProt P41970 1-407).
T6 sequence: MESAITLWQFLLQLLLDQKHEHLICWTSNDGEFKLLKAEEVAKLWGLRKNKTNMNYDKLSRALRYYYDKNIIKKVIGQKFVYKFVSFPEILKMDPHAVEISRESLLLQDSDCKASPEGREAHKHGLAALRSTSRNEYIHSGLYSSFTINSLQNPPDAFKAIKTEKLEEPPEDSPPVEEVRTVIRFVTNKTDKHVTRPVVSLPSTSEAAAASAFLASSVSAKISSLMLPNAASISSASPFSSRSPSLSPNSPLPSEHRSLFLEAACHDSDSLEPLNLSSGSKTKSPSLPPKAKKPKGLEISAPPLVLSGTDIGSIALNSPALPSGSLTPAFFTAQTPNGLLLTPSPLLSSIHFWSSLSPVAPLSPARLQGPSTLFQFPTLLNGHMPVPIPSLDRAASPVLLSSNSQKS
Put shortly:
as §1

The target in the next assay is T7, FEV (Homo sapiens, UniProt Q99581 1-238).
T7 sequence: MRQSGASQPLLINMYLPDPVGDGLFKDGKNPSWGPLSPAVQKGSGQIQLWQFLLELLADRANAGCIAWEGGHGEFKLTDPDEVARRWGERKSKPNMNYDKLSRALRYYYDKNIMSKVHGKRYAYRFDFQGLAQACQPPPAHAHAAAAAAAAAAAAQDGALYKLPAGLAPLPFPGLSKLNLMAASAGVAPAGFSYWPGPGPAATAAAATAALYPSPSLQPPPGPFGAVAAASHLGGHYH
The procedure, abridged: as §1

The target in the next assay is ETV5 (Homo sapiens, UniProt P41161 1-510). The procedure, abridged:
as §1

The target of another assay is T8, SPIC (Homo sapiens, UniProt Q8N5J4 1-248).
T8 sequence: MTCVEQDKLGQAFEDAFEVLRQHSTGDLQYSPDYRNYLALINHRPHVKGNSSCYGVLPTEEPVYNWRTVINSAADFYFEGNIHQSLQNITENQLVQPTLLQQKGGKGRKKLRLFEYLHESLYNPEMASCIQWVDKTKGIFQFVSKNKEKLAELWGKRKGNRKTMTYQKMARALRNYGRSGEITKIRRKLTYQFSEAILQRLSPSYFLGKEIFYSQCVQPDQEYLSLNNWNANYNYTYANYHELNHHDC
Put shortly:
as §1

The target of a further assay is ELF4 (Homo sapiens, UniProt Q99607 1-663). The procedure, abridged: as §1
A further assay deals with T9, ELK4 (Homo sapiens, UniProt P28324-2 1-405).
T9 sequence: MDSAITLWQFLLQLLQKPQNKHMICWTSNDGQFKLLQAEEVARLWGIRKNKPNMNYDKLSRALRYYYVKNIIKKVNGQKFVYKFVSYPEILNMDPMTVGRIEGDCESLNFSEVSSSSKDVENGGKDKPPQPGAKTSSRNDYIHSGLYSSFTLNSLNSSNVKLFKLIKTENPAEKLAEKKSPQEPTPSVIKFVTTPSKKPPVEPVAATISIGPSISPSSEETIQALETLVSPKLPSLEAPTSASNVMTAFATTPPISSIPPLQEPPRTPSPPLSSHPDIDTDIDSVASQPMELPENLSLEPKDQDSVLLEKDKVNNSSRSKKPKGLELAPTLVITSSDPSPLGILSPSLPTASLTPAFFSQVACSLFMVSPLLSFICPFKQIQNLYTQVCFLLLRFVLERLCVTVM
Put shortly: as §1

In the next assay the target is T10, ETV2 (Homo sapiens, UniProt O00321 1-342).
T10 sequence: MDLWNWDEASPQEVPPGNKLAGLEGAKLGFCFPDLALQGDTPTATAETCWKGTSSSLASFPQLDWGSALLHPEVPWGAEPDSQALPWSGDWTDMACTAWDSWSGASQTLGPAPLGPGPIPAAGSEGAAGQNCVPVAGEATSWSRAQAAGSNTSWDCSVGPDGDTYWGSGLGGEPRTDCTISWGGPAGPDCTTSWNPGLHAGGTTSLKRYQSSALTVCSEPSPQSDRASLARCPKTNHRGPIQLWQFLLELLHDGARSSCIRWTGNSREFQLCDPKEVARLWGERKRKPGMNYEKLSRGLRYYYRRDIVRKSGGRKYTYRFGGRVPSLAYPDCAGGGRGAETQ
Put shortly:
as §1

The next assay concerns the target T11, ELF3 (Homo sapiens, UniProt P78545 1-371).
T11 sequence: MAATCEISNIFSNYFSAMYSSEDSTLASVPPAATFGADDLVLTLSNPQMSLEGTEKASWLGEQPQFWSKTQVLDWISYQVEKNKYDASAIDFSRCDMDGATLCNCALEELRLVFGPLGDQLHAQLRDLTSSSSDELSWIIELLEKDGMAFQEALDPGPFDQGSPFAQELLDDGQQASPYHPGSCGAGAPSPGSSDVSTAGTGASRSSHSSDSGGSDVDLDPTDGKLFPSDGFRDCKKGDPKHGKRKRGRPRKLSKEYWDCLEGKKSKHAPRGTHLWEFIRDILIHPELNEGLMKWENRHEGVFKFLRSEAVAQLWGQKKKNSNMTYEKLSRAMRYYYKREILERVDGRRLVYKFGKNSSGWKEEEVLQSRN
Put shortly: as §1

A further assay concerns the target ETV1 (Homo sapiens, UniProt P50549 1-477). Put shortly:
as §1

Chain of SPIB (Q01892 whole entry): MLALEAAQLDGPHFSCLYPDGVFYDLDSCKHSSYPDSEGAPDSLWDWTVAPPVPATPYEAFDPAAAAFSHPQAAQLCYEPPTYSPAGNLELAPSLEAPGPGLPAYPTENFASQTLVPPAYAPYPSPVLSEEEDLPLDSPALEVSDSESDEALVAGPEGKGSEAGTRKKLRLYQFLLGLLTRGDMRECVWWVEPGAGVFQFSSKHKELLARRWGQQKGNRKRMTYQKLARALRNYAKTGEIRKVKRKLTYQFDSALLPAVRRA
Chain of ELF4 (Q99607 whole entry): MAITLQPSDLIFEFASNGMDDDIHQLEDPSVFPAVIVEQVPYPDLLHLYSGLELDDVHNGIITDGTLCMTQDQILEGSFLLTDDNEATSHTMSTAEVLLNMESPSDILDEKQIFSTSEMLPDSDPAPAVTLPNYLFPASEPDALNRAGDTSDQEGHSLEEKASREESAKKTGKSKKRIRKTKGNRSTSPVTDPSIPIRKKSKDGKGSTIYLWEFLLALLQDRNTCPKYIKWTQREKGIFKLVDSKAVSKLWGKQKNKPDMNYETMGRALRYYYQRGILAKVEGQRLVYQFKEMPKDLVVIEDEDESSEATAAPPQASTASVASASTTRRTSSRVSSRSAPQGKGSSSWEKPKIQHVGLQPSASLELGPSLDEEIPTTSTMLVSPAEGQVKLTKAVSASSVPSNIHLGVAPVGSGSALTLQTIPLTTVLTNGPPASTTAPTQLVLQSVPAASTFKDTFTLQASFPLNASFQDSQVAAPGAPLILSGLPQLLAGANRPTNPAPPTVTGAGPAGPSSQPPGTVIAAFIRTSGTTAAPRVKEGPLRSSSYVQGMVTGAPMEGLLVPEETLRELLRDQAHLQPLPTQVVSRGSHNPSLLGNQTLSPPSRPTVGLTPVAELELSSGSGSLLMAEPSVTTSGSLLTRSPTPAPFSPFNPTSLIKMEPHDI
Chain of ELF1 (P32519 whole entry): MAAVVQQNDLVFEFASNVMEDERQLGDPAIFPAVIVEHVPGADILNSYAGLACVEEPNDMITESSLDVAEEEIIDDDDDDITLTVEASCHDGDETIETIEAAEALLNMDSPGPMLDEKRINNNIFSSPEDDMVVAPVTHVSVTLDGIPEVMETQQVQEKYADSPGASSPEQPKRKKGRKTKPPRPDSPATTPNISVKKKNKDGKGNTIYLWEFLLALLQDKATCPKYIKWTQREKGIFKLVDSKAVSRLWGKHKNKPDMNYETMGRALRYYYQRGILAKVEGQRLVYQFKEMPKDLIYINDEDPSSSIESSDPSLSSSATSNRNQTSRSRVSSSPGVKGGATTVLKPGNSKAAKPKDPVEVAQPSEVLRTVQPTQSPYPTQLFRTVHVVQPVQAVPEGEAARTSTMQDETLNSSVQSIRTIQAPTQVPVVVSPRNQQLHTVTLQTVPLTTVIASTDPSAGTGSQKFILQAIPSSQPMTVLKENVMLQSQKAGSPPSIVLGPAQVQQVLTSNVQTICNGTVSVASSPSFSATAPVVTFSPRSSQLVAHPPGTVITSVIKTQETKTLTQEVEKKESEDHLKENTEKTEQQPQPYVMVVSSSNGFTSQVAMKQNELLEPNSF
Chain of ETV1 (P50549 whole entry): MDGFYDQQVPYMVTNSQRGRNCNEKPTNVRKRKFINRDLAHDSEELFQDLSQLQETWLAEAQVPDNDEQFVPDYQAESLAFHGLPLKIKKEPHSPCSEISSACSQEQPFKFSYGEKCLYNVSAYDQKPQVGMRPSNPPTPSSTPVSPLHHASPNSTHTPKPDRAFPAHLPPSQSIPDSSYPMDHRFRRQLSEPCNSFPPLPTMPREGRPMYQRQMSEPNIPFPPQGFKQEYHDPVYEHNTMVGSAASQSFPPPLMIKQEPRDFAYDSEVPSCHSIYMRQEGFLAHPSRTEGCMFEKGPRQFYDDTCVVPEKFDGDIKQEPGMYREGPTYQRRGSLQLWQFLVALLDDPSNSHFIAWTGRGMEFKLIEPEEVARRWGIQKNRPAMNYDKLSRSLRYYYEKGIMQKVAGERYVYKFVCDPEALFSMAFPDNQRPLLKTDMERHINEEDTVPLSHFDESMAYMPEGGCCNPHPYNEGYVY
Chain of ETV5 (P41161 whole entry): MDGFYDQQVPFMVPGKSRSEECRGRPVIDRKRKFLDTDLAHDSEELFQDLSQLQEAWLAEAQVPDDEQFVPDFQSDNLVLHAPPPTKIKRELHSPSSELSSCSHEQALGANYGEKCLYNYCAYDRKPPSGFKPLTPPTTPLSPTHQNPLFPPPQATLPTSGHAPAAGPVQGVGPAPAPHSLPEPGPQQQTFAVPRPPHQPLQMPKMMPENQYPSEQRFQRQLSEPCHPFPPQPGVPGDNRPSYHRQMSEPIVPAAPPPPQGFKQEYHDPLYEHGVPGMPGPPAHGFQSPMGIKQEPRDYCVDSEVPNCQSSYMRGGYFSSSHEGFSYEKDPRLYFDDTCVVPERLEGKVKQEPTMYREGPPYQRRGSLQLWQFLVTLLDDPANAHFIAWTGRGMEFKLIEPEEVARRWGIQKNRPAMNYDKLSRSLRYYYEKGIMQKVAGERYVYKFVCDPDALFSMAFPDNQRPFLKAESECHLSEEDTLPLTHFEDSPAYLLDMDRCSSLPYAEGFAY

Take GTGTTT: the binding signal with FLI1 was 1.15 fold enrichment (6-mer frequency, TF over GST control); in the assay with ELK1, 1.19 fold enrichment (6-mer frequency, TF over GST control); with GABPA, 1.08 fold enrichment (6-mer frequency, TF over GST control); with ERG it was 1.07 fold enrichment (6-mer frequency, TF over GST control); with ELF1, 1.16 fold enrichment (6-mer frequency, TF over GST control); with EHF it was 1.09 fold enrichment (6-mer frequency, TF over GST control). Further, the binding signal in the assay with SPI1 was 1.11 fold enrichment (6-mer frequency, TF over GST control); with SPIB, 1.16 fold enrichment (6-mer frequency, TF over GST control); with ELK3, 1.2 fold enrichment (6-mer frequency, TF over GST control); with FEV, 1.09 fold enrichment (6-mer frequency, TF over GST control); in the assay with ETV5, 1.14 fold enrichment (6-mer frequency, TF over GST control); in the assay with SPIC, 1.21 fold enrichment (6-mer frequency, TF over GST control). Also, the binding signal is 1.18 fold enrichment (6-mer frequency, TF over GST control) in the assay with ELF4; 1.11 fold enrichment (6-mer frequency, TF over GST control) with ELK4; 1.02 fold enrichment (6-mer frequency, TF over GST control) with ETV2; 1.17 fold enrichment (6-mer frequency, TF over GST control) in the assay with ELF3; 1.21 fold enrichment (6-mer frequency, TF over GST control) with ETV1.

For the sequence CTGACG, the binding signal in the assay with FLI1 is 1.19 fold enrichment (6-mer frequency, TF over GST control); in the assay with ELK1, 1.09 fold enrichment (6-mer frequency, TF over GST control); with GABPA, 1.23 fold enrichment (6-mer frequency, TF over GST control); with ERG it was 1.06 fold enrichment (6-mer frequency, TF over GST control); with ELF1, 1.16 fold enrichment (6-mer frequency, TF over GST control); with EHF it was 1.01 fold enrichment (6-mer frequency, TF over GST control). Moreover, the binding signal in the assay with SPI1 was 1.06 fold enrichment (6-mer frequency, TF over GST control); in the assay with SPIB it was 1.13 fold enrichment (6-mer frequency, TF over GST control); with ELK3 it was 1.03 fold enrichment (6-mer frequency, TF over GST control); with FEV, 1.11 fold enrichment (6-mer frequency, TF over GST control); with ETV5 it was 1.2 fold enrichment (6-mer frequency, TF over GST control); in the assay with SPIC, 1.13 fold enrichment (6-mer frequency, TF over GST control). For the same sequence, the binding signal in the assay with ELF4 was 1.06 fold enrichment (6-mer frequency, TF over GST control); with ELK4, 1.11 fold enrichment (6-mer frequency, TF over GST control); with ETV2, 1.35 fold enrichment (6-mer frequency, TF over GST control); with ELF3 it was 1.05 fold enrichment (6-mer frequency, TF over GST control); in the assay with ETV1, 1.09 fold enrichment (6-mer frequency, TF over GST control).
